Several values for one entry are separate records, joined by “and”; a condition that tells them apart may be missing. Identical values can stand only once. Screen size: about 5,500 compounds; about 2,000 (36%) were called active. Not shown: some 18% with an inconclusive outcome. Cut-off read from the data, not from the text of the source: active = normalized growth mostly below about 0.91 (no sharp cut-off); inconclusive = no clear call, values can overlap the other calls; inactive = mostly above about 0.92. This is one part of the list.
Test: chemical genetic growth profiling, strain panel (AID 1159580);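 note: tested at 20 µM; growth read once vehicle control cultures reached saturation at 30 °C; 1 = growth at the plate median or of vehicle wells; lower values mean less growth of the strain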
Settings: S. cerevisiae deletion strains, growth OD

Measured: normalized growth

CCCCOc1cc(C(=O)NCCN(CC)CC)c2ccccc2n1
inactive: locus YAL021C, strain ccr4, stronger effect = lower value 0.956 | locus YAL026C, strain drs2, stronger effect = lower value 0.986 | locus YAL030W, strain snc1, stronger effect = lower value 0.972 | locus YBL061C, strain skt5, stronger effect = lower value 0.97 | locus YBR009C, strain hhf1, stronger effect = lower value 0.97 | locus YBR021W, strain FUR4, stronger effect = lower value 1.02 | locus YBR023C, strain chs3, stronger effect = lower value 0.977 | locus YBR171W, strain sec66, stronger effect = lower value 0.947 | locus YBR229C, strain ROT2, stronger effect = lower value 1.01 | locus YBR231C, strain swc5, stronger effect = lower value 0.959 | locus YBR279W, strain paf1, stronger effect = lower value 0.998 | locus YCL011C, strain gbp2, stronger effect = lower value 0.987 | locus YCL016C, strain dcc1, stronger effect = lower value 1.01 | locus YCL029C, strain bik1, stronger effect = lower value 1.01 | locus YCL061C, strain MRC1, stronger effect = lower value 0.967 | locus YCL069W, strain vba3, stronger effect = lower value 0.984 | locus YCR088W, strain abp1, stronger effect = lower value 0.954 | locus YDL005C, strain med2, stronger effect = lower value 0.972 | locus YDL035C, strain GPR1, stronger effect = lower value 1.03 | locus YDL040C, strain nat1, stronger effect = lower value 0.96 | locus YDL074C, strain BRE1, stronger effect = lower value 1 | locus YDL101C, strain DUN1, stronger effect = lower value 1 | locus YDL134C, strain PPH21, stronger effect = lower value 1.03 | locus YDL185W, strain tfp1, stronger effect = lower value 1.01 | locus YDL192W, strain arf1, stronger effect = lower value 1 | locus YDR001C, strain nth1, stronger effect = lower value 0.933 | locus YDR069C, strain doa4, stronger effect = lower value 0.932 | locus YDR101C, strain arx1, stronger effect = lower value 1.01 | locus YDR137W, strain rgp1, stronger effect = lower value 1.02 | locus YDR159W, strain sac3, stronger effect = lower value 0.973 | locus YDR162C, strain NBP2, stronger effect = lower value 1.01 | locus YDR195W, strain ref2 0.932 | locus YDR297W, strain sur2, stronger effect = lower value 0.966 | locus YDR318W, strain mcm21, stronger effect = lower value 0.984 | locus YDR334W, strain swr1, stronger effect = lower value 0.925 | locus YDR335W, strain msn5, stronger effect = lower value 0.942 | locus YDR388W, stronger effect = lower value 0.995 | locus YDR392W, strain spt3, stronger effect = lower value 1.05 | locus YDR502C, strain sam2, stronger effect = lower value 0.996 | locus YEL003W, strain gim4, stronger effect = lower value 0.959 | locus YEL037C, strain rad23, stronger effect = lower value 0.968 | locus YEL061C, strain CIN8 (second series), stronger effect = lower value 0.941 | locus YEL061C, strain CIN8, stronger effect = lower value 1 | locus YER015W, strain faa2, stronger effect = lower value 0.973 | locus YER016W, strain bim1, stronger effect = lower value 1.01 | locus YER110C, stronger effect = lower value 1 | locus YER111C, strain swi4, stronger effect = lower value 0.966 | locus YER155C, strain BEM2 (second series), stronger effect = lower value 0.886 | locus YER155C, strain BEM2, stronger effect = lower value 0.998 | locus YER167W, strain BCK2, stronger effect = lower value 1 | locus YFR010W, strain ubp6, stronger effect = lower value 0.94 | locus YGL078C, strain dbp3, stronger effect = lower value 0.995 | locus YGL086W, strain mad1, stronger effect = lower value 0.992 | locus YGL167C, strain pmr1, stronger effect = lower value 0.939 | locus YGL173C, strain kem1, stronger effect = lower value 0.966 | locus YGL227W, strain vid30, stronger effect = lower value 0.956 | locus YGL240W, strain doc1, stronger effect = lower value 0.92 | locus YGL248W, strain PDE1, stronger effect = lower value 0.999 | locus YGL253W, strain hxk2, stronger effect = lower value 0.995 | locus YGR078C, strain PAC10, stronger effect = lower value 1 | locus YGR135W, strain pre9, stronger effect = lower value 0.977 | locus YGR252W, strain gcn5, stronger effect = lower value 0.914 | locus YHR013C, strain ard1, stronger effect = lower value 1.01 | locus YHR027C, strain rpn1, stronger effect = lower value 0.973 | locus YHR030C, strain SLT2, stronger effect = lower value 1.01 and 1.04 | locus YHR079C, strain IRE1 (second series), stronger effect = lower value 0.982 | locus YHR079C, strain IRE1, stronger effect = lower value 1.02 | locus YHR094C, strain hxt1, stronger effect = lower value 0.991 | locus YHR129C, strain ARP1, stronger effect = lower value 1.01 | locus YHR142W, strain chs7, stronger effect = lower value 0.974 | locus YHR200W, strain rpn10, stronger effect = lower value 0.998 | locus YIL066C, strain RNR3, stronger effect = lower value 1.01 | locus YIL073C, strain SPO22, stronger effect = lower value 1.03 | locus YIL125W, strain kgd1, stronger effect = lower value 0.997 | locus YIR030C, strain dcg1, stronger effect = lower value 0.993 | locus YJL092W, strain hpr5, stronger effect = lower value 0.979 | locus YJL095W, strain BCK1 (second series), stronger effect = lower value 0.966 | locus YJL095W, strain BCK1, stronger effect = lower value 0.988 and 1.04 | locus YJL115W, strain asf1, stronger effect = lower value 0.94 | locus YJL129C, strain trk1, stronger effect = lower value 0.939 | locus YJL134W, strain LCB3, stronger effect = lower value 1 | locus YJL154C, strain vps35, stronger effect = lower value 0.942 | locus YJL164C, strain tpk1, stronger effect = lower value 1 | locus YJL166W, strain qcr8, stronger effect = lower value 0.937 | locus YJL168C, strain set2, stronger effect = lower value 0.997 | locus YJL187C, strain SWE1 (second series), stronger effect = lower value 0.999 | locus YJR043C, strain POL32, stronger effect = lower value 1.02 | locus YJR066W, strain TOR1, stronger effect = lower value 0.968

Source: PubChem BioAssay AID1159580 (chemical genetic matrix, 2015)
